Laboratory results published in PubChem BioAssay (NCI).
The panel holds about 83,000 compounds, 20% with a hit somewhere; the sample as a whole holds those more often.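 The endpoint reported here, percent growth, reads 100 for growth as untreated, 0 for no net growth and -100 for all cells dead.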 Unmarked numbers belong to inactive results. Active and inactive are the calls of the source. How the source made its calls: active means growth percent below 10; inactive means the rest.

These molecules were tested on HL-60(TB) leukemia (assay: NCI-60 one-dose screen, 48 h (100 = growth as untreated, 0 = no growth, -100 = all killed)). Settings: 10 µM unless noted.

SMILES	growth
C[C@H](NC(=O)c1c(N)nn2cccnc12)c1cc2cccc(C#Cc3cnn(C)c3)c2c(=O)n1-c1ccccc1	-18.2% (active)
CC(=O)Oc1csc(N(C(C)=O)c2cccc(C(F)(F)F)c2)n1	107%
CC(C)(N)COS(=O)(=O)O	94.4%
O=c1c2cccc3c(NC4CCCCC4)ccc(c32)c2nc3ccccc3n12	62.6%
O=C(Nc1ccc(N2CCNCC2)cn1)c1[nH]ncc1Nc1ncnc2sccc12	76.7%
OC1(c2ccccc2)c2ccccc2N(c2ccccc2)c2ccc(Cl)cc21 (stereo unspecified)	-22.2% (active)
O=C(O)C1(Cc2cccc(Nc3nccs3)n2)CCC(Oc2cccc(Cl)c2F)CC1 (stereo unspecified)	50.7%
Oc1ccc(O)cc1	48.4%
O=C(CCCCCCN1CC(=O)N2[C@@H](c3ccc(Cl)cc3)c3[nH]c4ccccc4c3C[C@H]2C1=O)NO	46.8%
O=c1[nH]c(CN2CCN(c3cccc(Cl)c3)CC2)nc2cc(Cl)ccc12	116%
CCOC(=O)n1cnc2c(Cl)ncnc21	106%
O=C(Nc1sc2c(c1C(=O)O)CCCC2)c1cccc(C(F)(F)F)c1	92.9%
Nc1ccc(C2=Nc3cccc4cccc(c34)S2)cc1	76.7%
C[C@H]1C=C(C[C@@H](O)CCCCCCCCCC[C@@H](O)[C@H]2CCC(=O)O2)C(=O)O1	102%
COc1ccc2c(c1)[nH]c1c(/C=C/c3ccccc3)nccc12	61.1%
CCOC(=O)/C(O)=C(\C=N\C(=S)Nc1ccc(Cl)c(Cl)c1)C(=O)OCC	83.6%
